Screening data: PubChem, several laboratories
Hits are enriched below; roughly 1.5% of the tested compounds scored in any of these assays.
CRFBP-R2 agonist: CRF-BP/CRF-R2 complex agonism; HEK293 CRF-R2/CRF-BP, calcium dye fluorescence (FLIPR); percent of saturating CRF peptide response; hit rate 0.46% among 350,000; activation, % at 13.2 µM;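 active = activation of at least 50%, plus an integration ratio under a set limit after plate pattern correction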
Cardiac RTF inh: cardiac RTF calcium desensitization | P19429+P45379 | IANBD-labeled cardiac RTF, Ca2+ fluorescence | inhibition, % at 7.15 µM | hit rate 0.12% among 340,000 | AID 493244;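 active = inhibition above the mean inhibition of all tested compounds plus 3 SD, cut at about 17% in these data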;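 note: assay run at fixed EC70 calcium of 1.6 mM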
CRFR2-BP antag: blocks CRF-induced signaling of the CRF-BP/CRF-R2 complex | HEK293 CRF-R2/CRF-BP, CRF-induced calcium fluorescence | inhibition, % at 11.8 µM | hit rate 0.59% among 350,000 | AID 588475;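 active = inhibition of the ligand-induced calcium signal above about 50% at the single tested concentration, limit read from the data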
IDE inh: cellular human IDE inhibition. HEK cells, FAbetaB cleavage, fluorescence polarization. inhibition, % at 5.59 µM. P14735. hit rate 0.41% among 320,000;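 active = percent inhibition above the average of all tested compounds plus 3 SD, set per screening campaign, cut at about 16% in these data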;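 note: IDE supplied by intact live HEK cells; FP after avidin binding of uncleaved biotin substrate so inhibition keeps polarization high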
Target sequence (P14735 whole entry, looked up): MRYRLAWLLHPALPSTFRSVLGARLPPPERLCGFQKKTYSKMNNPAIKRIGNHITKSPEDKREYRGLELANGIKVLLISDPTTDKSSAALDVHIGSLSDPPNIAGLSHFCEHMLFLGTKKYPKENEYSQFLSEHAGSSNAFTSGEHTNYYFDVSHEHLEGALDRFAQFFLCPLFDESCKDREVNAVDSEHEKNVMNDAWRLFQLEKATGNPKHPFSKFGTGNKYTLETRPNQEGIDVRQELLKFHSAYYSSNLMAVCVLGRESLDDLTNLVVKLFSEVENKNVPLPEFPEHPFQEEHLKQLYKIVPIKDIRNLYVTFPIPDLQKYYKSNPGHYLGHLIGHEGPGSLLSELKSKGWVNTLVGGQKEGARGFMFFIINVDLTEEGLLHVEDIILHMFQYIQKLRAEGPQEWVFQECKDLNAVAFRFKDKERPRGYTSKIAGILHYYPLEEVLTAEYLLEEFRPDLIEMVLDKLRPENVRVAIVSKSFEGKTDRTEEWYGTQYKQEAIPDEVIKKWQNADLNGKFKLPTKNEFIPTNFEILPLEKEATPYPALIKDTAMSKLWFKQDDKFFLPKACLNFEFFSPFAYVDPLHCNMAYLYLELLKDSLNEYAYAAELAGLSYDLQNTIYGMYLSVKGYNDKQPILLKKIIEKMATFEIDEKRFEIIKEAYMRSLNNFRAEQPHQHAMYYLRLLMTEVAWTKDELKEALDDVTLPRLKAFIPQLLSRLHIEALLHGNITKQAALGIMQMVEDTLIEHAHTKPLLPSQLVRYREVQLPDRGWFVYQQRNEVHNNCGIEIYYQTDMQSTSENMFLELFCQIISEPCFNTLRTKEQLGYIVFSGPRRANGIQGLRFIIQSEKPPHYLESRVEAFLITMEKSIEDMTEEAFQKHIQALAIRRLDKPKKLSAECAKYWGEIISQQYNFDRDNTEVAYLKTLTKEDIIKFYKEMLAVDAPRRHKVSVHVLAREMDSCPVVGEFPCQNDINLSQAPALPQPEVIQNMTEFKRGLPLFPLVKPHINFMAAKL
RTF Ca sens act: increases calcium sensitivity of human cardiac regulated thin filaments; P19429+P45379; IANBD-labeled TnC RTF fluorescence at EC20 calcium; 0% EC20 calcium, 100% full calcium; activation, % at 7.2 µM; hit rate 0.24% among 340,000; AID 493008;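 active = activation above the mean over all tested compounds plus 3 SD, cut at about 30% in these data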;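 note: rise in fluorescence read as greater calcium sensitivity of cardiac thin filaments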
IDE cell activ: activators of human insulin-degrading enzyme in cells; hit rate 0.073% among 340,000; activation, % at 5.96 µM; P14735; HEK cells, FAbeta-B cleavage, fluorescence polarization; 0% vehicle, 100% cell-free pure enzyme wells; AID 493087;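 active = activation above the mean of all tested compounds plus 3 SD, set per screening campaign, cut at about 17% in these data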
RTF Ca inh conf: cardiac RTF calcium sensitivity inhibition, confirmation | shares compounds with Cardiac RTF inh | reconstituted cardiac thin filaments, calcium sensitivity fluorescence | inhibition, % at 7.15 µM | hit rate 8% among 360 | AID 504635; in the data active = inhibition above about 18%
Numbers stand for hits; i = inactive; nt = no result given; ! = not active in a repeat.

SMILES	CRFBP-R2 agonist	Cardiac RTF inh	CRFR2-BP antag	IDE inh	RTF Ca sens act	IDE cell activ	RTF Ca inh conf
O=C1/C(=C/C=C/c2ccco2)SC(=S)N1NS(=O)(=O)c1ccccc1	i	71	i	i	i	i	i
Cc1ccc([N+](=O)[O-])cc1S(=O)(=O)Nc1ccc(C(=O)N2CCN(C(=O)c3ccco3)CC2)cc1	i	i	i	i	i	i	nt
COc1ccc2c(CCNC(N)=S)c[nH]c2c1	i	i	i	i	i	i	nt
CCc1ccc([C@@H]2C[C@H]3CN(Cc4ccccc4OC)C(=O)[C@]34CCCN24)cc1	i	55.3	i	i	i	i	i
COc1ccc(CNC(=O)CCCCCNc2nc(=S)[nH]c3ccccc23)cc1	i	18.2	i	i	i	i	i
COc1ccc([N+](=O)[O-])cc1NC(=O)C(C)Sc1ccc(C)cc1 (centres undefined)	i	i	i	i	i	i	nt
O=C(O)c1cc2ccccc2c(N=Nc2cccnc2)c1O	i	i	i	i	i	i	nt
CCNc1nc(NCC)n2c(SCC(=O)Nc3ccc(CC)cc3)nnc2n1	i	i	i	i	i	i	nt
O=C(Nc1ccccc1C(=O)N1CCOCC1)c1ccco1	i	i	i	i	i	i	nt
COc1ccc(CCNC(=O)C2=CCN(S(=O)(=O)c3ccc(F)cc3)CC2)cc1OC	i	i	i	i	i	i	nt
Nc1c(S(=O)(=O)c2cccs2)c2nc3ccccc3nc2n1/N=C/c1cccc(O)c1	i	20	i	i	i	i	i
Fc1ccc([C@@H]2CCNC[C@H]2COc2ccc3c(c2)OCO3)cc1	i	20!	i	i	i	i	i
COC(=O)C(CCC(C(=O)OC)N1C(=O)c2ccccc2C1=O)N1C(=O)c2ccccc2C1=O (centres undefined)	i	i	i	nt	i	i	nt
CC1(C)CC(=O)C2=C(C1)Nc1ccccc1NC2c1cccs1 (centres undefined)	i	19	i	i	i	i	i
CS(=O)(=O)c1ccccc1C(=O)Nc1ccc(-c2nc3ccccc3[nH]2)cc1	i	i	i	i	i	i	nt
O=C(O)c1cc(O)c2c(c1)[C@@H]([C@H]1c3cc(C(=O)O)cc(O)c3C(=O)c3c(O[C@@H]4O[C@H](CO)[C@@H](O)[C@H](O)[C@H]4O)cccc31)c1cccc(OC3O[C@H](CO)[C@@H](O)[C@H](O)[C@H]3O)c1C2=O (some centres undefined)	i	59.3	i	i	i	i	112.1
NNC(=O)c1ccc(COc2ccc3c(c2)CCC3)cc1	i	17.4	i	i	i	i	i
CCSc1cc(N2CCCC2)nc(-c2cccc(C)c2)n1	i	18	i	i	i	i	i
O=C(Cn1sc2ccccc2c1=O)Nc1ccc(Cl)cc1	i	nt	i	nt	nt	nt	nt
O=C(c1ccc(Cl)cc1)c1cnc2ccccn12	i	17.9	i	i	i	i	i
CCN(CC)S(=O)(=O)c1ccc(N/N=C/c2ccccc2OCC(=O)O)c([N+](=O)[O-])c1	i	18.8	i	i	i	i	i
CC(=O)c1ccc(NC(=O)CN2CCN(S(=O)(=O)c3ccc4c(c3)OCCO4)CC2)cc1	i	nt	i	nt	nt	nt	nt
COc1cc(/C=C2\SC(=S)N(c3cccnc3)C2=O)ccc1O	i	19.5	i	44.6	i	i	i
CCC1=NN(C(=O)c2ccc(Cl)cc2)C(O)(c2ccc(C)cc2)C1 (centres undefined)	i	i	i	nt	i	i	nt
CCC(=O)OC1(C)C(=O)C2=COC(c3ccc(OC)cc3)=CC2=C(Br)C1=O (centres undefined)	i	17.2	i	i	i	i	i
SMILES	CRFBP-R2 agonist	Cardiac RTF inh	CRFR2-BP antag	IDE inh	RTF Ca sens act	IDE cell activ	RTF Ca inh conf
O=C(/C=C/c1ccco1)OCc1nnc(-c2ccccc2)o1	i	i	i	i	i	i	nt
CC(=O)Nc1ccc2ccccc2c1	i	24	i	i	i	i	i
O=C(Nc1ccc(F)cc1Cl)C1=COCCO1	i	i	i	i	i	i	nt
Fc1ccc(C(c2nnnn2CCc2ccccc2)N2CCCc3ccccc32)cc1 (centres undefined)	i	i	i	i	i	i	nt
O=C(O)c1[nH]c2ccccc2c1C(c1cc(Cl)cc([N+](=O)[O-])c1O)c1c(C(=O)O)[nH]c2ccccc12	i	21.6	i	i	i	i	i
Cn1cccc1CC(=O)N/N=C/c1ccc(Cl)c([N+](=O)[O-])c1	i	nt	i	i	nt	nt	nt
Oc1cccc2ccc[n+](CC(O)Cn3c4ccccc4c4ccccc43)c12 (centres undefined)	i	18.5	i	i	i	i	i
O=C(CSc1nc(=O)n(Cc2ccccn2)c2c1CCC2)Nc1ccc(F)cc1F	i	i	i	i	i	i	nt
CSc1nc(-c2cccs2)c(C#N)c(=O)[nH]1	i	i	i	i	i	i	nt
CCCC1NC(=O)c2cccnc2-n2c1nc1ccc(OC)cc1c2=O (centres undefined)	i	nt	i	nt	nt	nt	nt
COc1cc(/C=C2\CCCc3c2nc2ccccc2c3C(=O)O)cc(Br)c1O	i	i	i	i	i	i	nt
CC(C)(C)c1ccc(C(=O)NCCCNC(=O)c2ccccn2)cc1	i	i	i	i	i	i	nt
O=c1cc2oc3cc(O)c(O)cc3c(-c3ccccc3[N+](=O)[O-])c-2cc1O	i	29	i	i	i	i	56
COc1ccc(C2=CC3=C(Br)C(=O)C(C)(O)C(=O)C3=CO2)cc1 (centres undefined)	i	i	i	i	i	i	nt
Nc1c(S(=O)(=O)O)cc(NC(=O)c2ccccc2)c2c1C(=O)c1ccccc1C2=O	i	35	i	i	i	i	i
CC1=C/C(=C\c2ccc(Br)o2)C(=O)O1	i	i	i	i	i	i	nt
Cc1ccc(CN(C(=O)COc2ccc(Br)cc2)C2CCS(=O)(=O)C2)o1 (centres undefined)	i	i	i	i	i	i	nt
O=c1c2ccccc2c(-c2cccc(C(F)(F)F)c2)nn1-c1ccccc1	i	i	i	i	i	i	nt
Nc1ncnc2oc(-c3ccco3)c(-c3ccco3)c12	i	58.4	i	i	i	i	i
CN(NC(=O)COc1ccccc1)C1=NS(=O)(=O)c2ccccc21	i	29.9	i	i	i	i	i
COc1cc2c(cc1OC)C(=O)N1[C@H]3c4ccccc4OC[C@@H]3[C@H](c3ccccc3)[C@]1(C)C(=O)N2	i	i	i	i	i	i	nt
